# Data published in PubChem BioAssay AID652256 (National Center for Advancing Translational Sciences (NCATS), 2013).
# Some of the results follow. Activity calls are given as the source filed them.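 Rule for the calls: active = a half-inhibiting concentration could be measured and was below 100 µM; inactive = the rest.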
# System: Thioredoxin reductase 1 (TXNRD1), rat
# Assay: qHTS Assay for Inhibitors of Mammalian Selenoprotein Thioredoxin Reductase 1 (TrxR1): DTNB Assay
# Settings: purified TrxR1, DTNB reduction, A412
# Source text: The selenoprotein thioredoxin reductase (TrxR; EC 1.8.1.9) is a FAD containing homodimeric pyridine nucleotide-disulfide oxidoreductase with many cellular roles. Together with NADPH and its prime substrate thioredoxin (Trx), the enzyme forms the core of the Trx system. The mammalian Trx system exerts a wide spectrum of functions including redox regulation, antioxidant defense, regulation of transcription factors as well as support of cell growth and replication. Many of these functions involve the reduction of Trx, which may subsequently reduce a number of different substrates including ribonucleotide reductase, peroxiredoxins or NFkB. Mammalian TrxR itself also has a broad substrate specificity, reducing both protein and non-protein substrates, including low molecular weight compounds such as dehydroascorbate, lipoic acid, ubiquinone, and juglone. In addition, several drugs in clinical use for anticancer treatment are indeed known to target TrxR1. This orthogonal DTNB assay seeks to further characterize cherry picks. […]
# 15 nM TrxR1 is reduced by 250 microM NADPH in TE buffer [50 mM Tris-HCl (pH 7.5), 2 mM EDTA] in a 96-well microtiter plate. […] During compound incubation, NADPH consumption is followed by the decrease in absorbance at 340 nm using a VersaMax microplate reader (Molecular Devices) to determine substrate potential of the compound. […]
smiles,measurement,value
COc1ccc(-c2nc(CS(=O)CC(=O)N3CCC4(CC3)OCCO4)c(C)o2)cc1 (stereo unspecified),Potency,1460 nM (active)
